The nature of assay [1]: HepG2 liver cancer cell viability effects, profiling panel, resazurin fluorescence, 24 h, PK04 Diversity Set (AID 1172). Particulars: higher = more signal. (The colour change of resazurin is a common sign of viable cells or microbes.)
A short description of assay [2]: basal S. cerevisiae growth modulation, no modifier, primary screen, OD600, strain BY4716, 24 h, basal condition (AID 1173). Particulars: OD600, 24 h, higher = more signal, called active from +8 up or from −8 down.
Assay [3] can be described thus: MM1S myeloma cell viability, profiling panel, resazurin fluorescence, basal, 24 h, PK04 Diversity Set (AID 1174).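 Also: MM1S multiple myeloma cell line.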 Particulars: higher = more signal, called active from +8 up or from −8 down.
Assay [4] addresses Dihydroorotate dehydrogenase (quinone), mitochondrial (Plasmodium falciparum (isolate 3D7)) (UniProt Q08210). Nature of the assay: PfDHODH enzyme inhibitors, primary screen, biochemical, C-terminal His tag, absorbance 600 nm (AID 1175).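 Also: recombinant parasite enzyme with a five histidine tag at its C terminus.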 Conditions: DCIP absorbance 600 nm, higher = more signal, called active from +8 up or from −8 down.
The nature of assay [5]: P. aeruginosa biofilm formation inhibitors, primary screen, strain PAO1, LB-PBS medium, absorbance 600 nm (AID 1176). Particulars: P. aeruginosa PAO1 growth/biofilm, A600, 12 h; higher = more signal.
Assay [6] in a line: S. cerevisiae RM11-1a growth modifiers, primary screen, strain RM11-1a, OD600, basal, 24 h (AID 1177).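 Also: cultures grown under basal conditions with no added stressor.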 Particulars: OD600, 24 h, higher = more signal, called active from +8 up or from −8 down.
Assay [7] can be described thus: E. coli acrAB mutant growth effects, primary screen, E. coli filamentation inducers, strain DRC39, OD650, 24 h (AID 1178).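 Also: growth measured as culture turbidity by optical density at 650 nm.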 Particulars: higher = more signal, called active from +8 up or from −8 down.
The nature of assay [8]: E. coli acrAB mutant growth effects, primary screen, E. coli filamentation inducers, strain DRC39, OD650, 48 h (AID 1179).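 Also: screen aims at cell division blockers that make cells filament.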 Particulars: E. coli DRC39 delta-acrAB growth, higher = more signal, called active from +8 up or from −8 down.
Assay [9] in a line: RPMI8226 myeloma cell viability, profiling panel, resazurin fluorescence, basal, 24 h, PK04 Diversity Set (AID 1180).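 Also: RPMI8826 multiple myeloma cell line at 5000 cells per well.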 Particulars: higher = more signal.
Assay [10] concerns the target E3 ubiquitin-protein ligase XIAP (Homo sapiens) (UniProt P98170). Nature of the assay: XIAP binders, primary screen, biophysical, small-molecule microarray, fluorescence 635 nm (AID 1181).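 Also: score merges 667 nm emission and signal to noise over triplicate slides.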 Particulars: small-molecule microarray binding, higher = more signal.
The subject of assay [11] is XIP peptide (Xip251-270) binding. Nature of the assay: small-molecule binders of XIP peptide, primary screen, biochemical, small-molecule microarray, fluorescence 635/667 nm, 0.1 µg/mL protein (AID 1182). Conditions: fluorescent protein binding, 635 nm, higher = more signal, called active from +8 up or from −8 down.
In a further assay the test system is XIP peptide (Xip251-270). The experiment in a line: small-molecule binders of XIP peptide, primary screen, biochemical, small-molecule microarray, fluorescence 635/667 nm, 0.5 µg/mL protein (AID 1183). Particulars: small-molecule microarray binding, fluorescence 635 nm; higher = more signal.
Assay [12] is described as follows: Plasmodium falciparum growth inhibition, primary screen, strain 3D7, DAPI fluorescence, 100 nL (AID 1184).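 Also: parasites grown inside human red blood cells in medium with human serum.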 Particulars: P. falciparum 3D7 growth, 3 d, higher = more signal.
Assay [13] deals with Homeobox protein Hox-A13 (Mus musculus) (UniProt Q62424). The experiment in a line: inhibitors of HoxA13-DNA binding, primary screen, biochemical, fluorescence polarization, labeled oligonucleotide (AID 1185). Particulars: 15 min, higher = more signal, called active from +8 up or from −8 down. In general terms: Polarisation of emitted light reports the rotation of a fluorescent probe.
Chain of Homeobox protein Hox-A13 (Mus musculus) (Q62424 whole entry, looked up): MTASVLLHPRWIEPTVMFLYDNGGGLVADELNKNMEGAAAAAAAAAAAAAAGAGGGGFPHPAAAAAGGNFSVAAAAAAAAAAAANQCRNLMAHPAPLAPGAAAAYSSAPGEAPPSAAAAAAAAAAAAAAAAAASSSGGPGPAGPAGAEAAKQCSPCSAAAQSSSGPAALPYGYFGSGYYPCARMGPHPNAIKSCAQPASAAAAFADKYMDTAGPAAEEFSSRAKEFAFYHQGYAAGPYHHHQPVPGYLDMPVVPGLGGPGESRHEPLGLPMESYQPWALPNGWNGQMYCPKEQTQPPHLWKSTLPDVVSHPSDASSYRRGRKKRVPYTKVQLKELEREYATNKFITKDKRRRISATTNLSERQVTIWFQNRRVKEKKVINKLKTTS

Assay [14] is described as follows: inhibitors of hydroxyurea-induced Chk1 phosphorylation, primary screen, imaging, HeLa, phospho-Chk1 antibody, percent positive cells (AID 1186). Particulars: hydroxyurea-induced phospho-Chk1 immunofluorescence imaging, higher = more signal.
Assay [15] in a line: inhibitors of hydroxyurea-induced Chk1 phosphorylation, primary screen, imaging, HeLa, phospho-Chk1 nuclear intensity (AID 1187). Conditions: hydroxyurea-induced phospho-Chk1 immunofluorescence imaging, higher = more signal.

Active and inactive are the calls of the source. Unless noted, no rule for the calls is given here.

Chain of E3 ubiquitin-protein ligase XIAP (Homo sapiens) (P98170 whole entry, looked up): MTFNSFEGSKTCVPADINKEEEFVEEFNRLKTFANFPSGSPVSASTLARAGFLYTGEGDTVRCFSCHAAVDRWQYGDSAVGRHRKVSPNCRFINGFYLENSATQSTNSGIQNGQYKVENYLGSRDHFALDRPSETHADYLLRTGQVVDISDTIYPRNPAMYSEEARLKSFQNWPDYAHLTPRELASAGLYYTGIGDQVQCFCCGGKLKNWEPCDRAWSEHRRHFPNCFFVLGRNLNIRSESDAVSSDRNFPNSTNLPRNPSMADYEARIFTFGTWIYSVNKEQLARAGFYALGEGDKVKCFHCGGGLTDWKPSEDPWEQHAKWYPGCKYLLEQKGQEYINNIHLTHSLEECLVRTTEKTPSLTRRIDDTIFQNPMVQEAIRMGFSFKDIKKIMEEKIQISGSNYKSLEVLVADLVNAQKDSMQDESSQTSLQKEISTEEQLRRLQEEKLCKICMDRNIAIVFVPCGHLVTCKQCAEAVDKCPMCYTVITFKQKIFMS
Chain of Dihydroorotate dehydrogenase (quinone), mitochondrial (Plasmodium falciparum (isolate 3D7)) (Q08210 whole entry, looked up): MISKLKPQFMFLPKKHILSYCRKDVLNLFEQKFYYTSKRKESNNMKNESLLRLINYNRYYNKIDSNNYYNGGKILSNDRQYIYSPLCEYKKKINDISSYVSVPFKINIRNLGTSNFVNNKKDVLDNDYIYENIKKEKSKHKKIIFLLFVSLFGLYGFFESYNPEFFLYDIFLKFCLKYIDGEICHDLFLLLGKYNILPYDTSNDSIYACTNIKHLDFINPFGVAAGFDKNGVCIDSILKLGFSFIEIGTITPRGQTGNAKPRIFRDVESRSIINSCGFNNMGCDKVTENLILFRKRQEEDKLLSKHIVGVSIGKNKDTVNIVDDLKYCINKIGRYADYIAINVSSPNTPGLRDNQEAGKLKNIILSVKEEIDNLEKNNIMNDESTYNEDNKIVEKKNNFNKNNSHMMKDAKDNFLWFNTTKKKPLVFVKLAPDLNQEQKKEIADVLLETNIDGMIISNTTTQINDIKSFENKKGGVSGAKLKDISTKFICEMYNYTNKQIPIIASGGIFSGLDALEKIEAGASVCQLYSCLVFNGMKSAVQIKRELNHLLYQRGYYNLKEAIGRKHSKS

`COc1ccc([Si](C)(C)[C@H]2[C@H](CCO)O[C@@]3(C(=O)N(Cc4ccccc4)c4ccc(N5C(=O)COc6ccccc65)cc43)[C@@H]2C)cc1`: the z-score is -0.981 in assay [1]; 0.0662 (inactive) in [2]; -2.72 (inactive) in assay [3]; 1.31 (inactive) in assay [5]; 3.06 (inactive) in [6]; 1.2 (inactive) in [7]. For the same compound, the z-score in assay [8] is 0.433 (inactive); in [9], -3.14; in assay [12], -1.09; in [13] it was -0.771 (inactive); in assay [14] it was -0.584 (inactive); in assay [15], -0.791 (inactive). Moreover, the composite z-score was 0.0861 (inactive) in [4], -0.0622 in assay [10], 0.577 (inactive) in assay [11] and 0.473 with XIP peptide (Xip251-270).

As for `CCCCCCC#C[Si](O[C@H](c1ccccc1)c1cn([C@H](C)c2ccccc2)nn1)(C(C)C)C(C)C`, the z-score is 1.94 in [1]; 0.243 (inactive) in [2]; 2.59 (inactive) in assay [3]; -0.443 (inactive) in [5]; 0.53 (inactive) in [6]; -0.0375 (inactive) in assay [7]. Besides, the z-score in assay [8] was 0.622 (inactive); in assay [9], 3.6; in assay [12], 0.308; in assay [13] it was 0.337 (inactive); in assay [14] it was -0.341 (inactive); in assay [15], -0.487 (inactive). The composite z-score was -0.204 (inactive) in assay [4], -0.359 in assay [10], -0.131 (inactive) in [11] and -0.012 in the assay with XIP peptide (Xip251-270).

As for `COCCOC(=O)N1C(=O)[C@@]2(c3ccccc31)[C@H](C(=O)N1CCCCCCC1)[C@H]1C(=O)O[C@H](c3ccccc3)[C@H](c3ccccc3)N1[C@@H]2c1ccccc1OCCO`, the z-score was -0.415 in [1]; 0.406 (inactive) in [2]; -0.89 (inactive) in [3]; 3.81 (inactive) in assay [5]; 1.79 (inactive) in assay [6]; -0.38 (inactive) in assay [7]. In addition, the z-score in assay [8] is 0.0795 (inactive); in assay [9], -0.201; in [12] it was -2.1; in assay [13], 3.39 (inactive); in assay [14], -0.26 (inactive); in [15] it was -0.299 (inactive). For the same compound, the composite z-score in assay [4] was -0.089 (inactive); in assay [10] it was 0.496; in assay [11], 2.16 (inactive); in the assay with XIP peptide (Xip251-270), 0.83.

For the compound `[N-]=[N+]=NCc1ccccc1C[C@@]1(C(=O)NCc2ccccc2)N=C(c2ccc(OCCCO)cc2)O[C@@H]1c1ccccc1CN=[N+]=[N-]`, the z-score is -0.594 in [1]; 0.548 (inactive) in assay [2]; -0.709 (inactive) in assay [3]; 1.74 (inactive) in assay [5]; 1.28 (inactive) in assay [6]; 0.561 (inactive) in assay [7]. In addition, the z-score in [8] was 0.678 (inactive); in assay [9], -0.538; in [12], -2.59; in [13], 3.34 (inactive); in assay [14], -0.174 (inactive); in assay [15], -0.332 (inactive). Further, the composite z-score is -0.067 (inactive) in assay [4], -0.174 in [10], 0.804 (inactive) in [11] and 0.735 in the assay with XIP peptide (Xip251-270).

Turning to `C=CCC(OC(C)=O)[C@@H]1[C@@H](N(Cc2ccc(-c3cccc(C(F)(F)F)c3)o2)C(=O)Cc2ccc(OC)cc2)c2cc(OCCCO)ccc2N1C(=O)Cc1ccc(OC)cc1` (stereo not given in full), the z-score in [1] is -0.0596; in assay [2] it was -1.2 (inactive); in [3], 1.08 (inactive); in assay [5] it was 0.125 (inactive); in [6], -1.08 (inactive); in assay [7], 1.49 (inactive). The z-score in assay [8] is 0.814 (inactive); in assay [9], 0.695; in [12] it was -2.23; in [13] it was -3.42 (inactive); in assay [14], -0.186 (inactive); in [15], -0.0407 (inactive). Also, the composite z-score was -1.49 (inactive) in assay [4], -0.0879 in [10], -0.343 (inactive) in assay [11] and 0.278 in the assay with XIP peptide (Xip251-270).

Turning to `Cc1ccc([C@H]2C(C(=O)O)=C[C@@H](C(C)C)N2S(=O)(=O)c2ccc(C)cc2)cc1`, the z-score in assay [1] is -0.357; in assay [2], -0.502 (inactive); in [3] it was -0.645 (inactive); in assay [5], 0.546 (inactive); in [6] it was -0.577 (inactive); in assay [7] it was -0.717 (inactive). Also, the z-score in assay [8] was 0.0184 (inactive); in [9] it was -1.4; in [12] it was 1.65; in [13], -4.3 (inactive); in assay [14], -0.482 (inactive); in assay [15] it was -1.01 (inactive). The composite z-score in assay [4] was -0.695 (inactive); in assay [10], 0.0264; in assay [11], 0.165 (inactive); with XIP peptide (Xip251-270), 0.386.

`Cc1cccc(/C=C/C=O)c1`: the z-score was 0.033 in assay [1]; -2.91 (inactive) in assay [2]; -0.0488 (inactive) in [3]; 0.13 (inactive) in assay [5]; -0.181 (inactive) in [6]; 0.578 (inactive) in [7]. Moreover, the z-score is 0.35 (inactive) in assay [8]; 0.387 in [9]; 0.787 in assay [12]; -1.05 (inactive) in assay [13]; 0.381 (inactive) in assay [14]; 0.412 (inactive) in assay [15]. Moreover, the composite z-score in [4] is -1.16 (inactive); in assay [10], -0.0559; in assay [11], 0.43 (inactive); with XIP peptide (Xip251-270), 0.838.

As to `C=CCC(OC(C)=O)[C@@H]1[C@@H](N(Cc2cc3ccccc3o2)C(=O)c2cccc3ccccc23)c2cc(OCCCO)ccc2N1C(=O)Cc1ccc(OC)cc1` (stereo not given in full), the z-score in assay [1] was -1.29; in assay [2], -0.149 (inactive); in assay [3], -1.17 (inactive); in assay [5], -0.334 (inactive); in assay [6], 0.196 (inactive); in assay [7], -0.386 (inactive). Also, the z-score in assay [8] is -0.725 (inactive); in assay [9], -1.17; in assay [12], -2.37; in [13], -3.31 (inactive); in [14] it was 0.821 (inactive); in [15], 0.775 (inactive). For the same compound, the composite z-score is 0.507 (inactive) in [4], 0.211 in assay [10], 0.1 (inactive) in [11] and -0.208 in the assay on XIP peptide (Xip251-270).

`CO[C@H]1O[C@H](CO)[C@@H](OC(=O)Nc2ccc3c(c2)OCO3)[C@H](OC(=O)Nc2ccc3c(c2)OCO3)[C@H]1OC(=O)Nc1ccc2c(c1)OCO2`: the z-score was -0.159 in assay [1]; 1.66 (inactive) in assay [2]; -0.798 (inactive) in [3]; 2.5 (inactive) in assay [5]; 2.54 (inactive) in assay [6]; 1.73 (inactive) in assay [7]. In addition, the z-score is -0.273 (inactive) in [8]; -0.511 in assay [9]; -2.1 in assay [12]; -4.78 (inactive) in assay [13]; -0.134 (inactive) in assay [14]; 0.245 (inactive) in assay [15]. In addition, the composite z-score in assay [4] was -0.145 (inactive); in assay [10], 0.463; in [11] it was 2.3 (inactive); in the assay on XIP peptide (Xip251-270), 0.842.

Consider `COC(=O)[C@@]1(Cc2ccc(OC)cc2)[C@H]2c3cc(C(=O)N(C)C)n(CCSCCO)c3C[C@H]2CN1C(=O)c1ccccc1`, for which the z-score in [1] is 0.123; in assay [2] it was 0.32 (inactive); in [3] it was -0.415 (inactive); in assay [5], 0.852 (inactive); in assay [6], -0.459 (inactive); in assay [7], 0.219 (inactive). In addition, the z-score in [8] was -0.143 (inactive); in assay [9] it was -0.409; in assay [12], -1.48; in assay [13], -5.09 (inactive); in [14] it was -0.02 (inactive); in [15] it was 0.101 (inactive). Besides, the composite z-score in assay [4] is -0.669 (inactive); in assay [10], -0.0062; in assay [11] it was 0.149 (inactive); in the assay on XIP peptide (Xip251-270), 0.504.
